Values without a mark were called inactive. The rule behind the calls is not given here.
Target: VTCN1, Q7Z7D3
Sequence (Q7Z7D3 whole entry): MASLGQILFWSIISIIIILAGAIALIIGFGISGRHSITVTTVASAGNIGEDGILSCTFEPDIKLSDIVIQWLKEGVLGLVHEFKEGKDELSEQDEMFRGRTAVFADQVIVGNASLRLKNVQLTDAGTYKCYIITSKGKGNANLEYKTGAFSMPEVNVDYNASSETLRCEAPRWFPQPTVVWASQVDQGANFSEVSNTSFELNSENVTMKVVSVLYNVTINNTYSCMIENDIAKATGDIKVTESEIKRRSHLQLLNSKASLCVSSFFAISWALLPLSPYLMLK

Row | Binder | binding in a display sort
1 | design_606_b60ff77f-1541-4e5f-8260-46d5e5f6b85e_200_dldesign_0_cycle1_af2pred (protein) EEEKLIADSAKEVDAAADKAMDAMAKNKEAAKAAKAELEALAAKFKELAEKGSPEVAKKMNLAAKTMKRFAELLKKAAS | not found
2 | design_605_6ebdab39-eaab-4492-afcb-164e20c3b25e_2299_dldesign_0_cycle1_af2pred (protein) ELEELKKKHEAYEEYLKAIAYYEQSKLSKSLAEEAKQKAAEHINKANKLLGKEELSLEEAVKEAEKLDENASEIVKKLVETKKKIEEL | not found
3 | design_605_6ebdab39-eaab-4492-afcb-164e20c3b25e_1516_dldesign_0_cycle1_af2pred (protein) EKEKEAKEIIEKARKALKEARKKLKAKGATPEQAKKMQEARELAAEADYLAKKDPKKGKEIAEKAIELAKKAAE | not found
4 | design_606_b60ff77f-1541-4e5f-8260-46d5e5f6b85e_64_dldesign_0_cycle1_af2pred (protein) GSSEEAERDSRLVSEMVRAARAGAEAAARLPPAEAARYRAELAALVAAMYDALGAGSPAAEEYVARVRALAAEIAARAAAA | not found
5 | design_605_6ebdab39-eaab-4492-afcb-164e20c3b25e_1733_dldesign_0_cycle1_af2pred (protein) AAEKGKNLAESVKLFSEQALENGKKLGAEALKEAAKRIKKRGDKAVTTIAKDPSAAPYAKEAEAITKDYIKKAEEAAKKAK | not found
6 | design_605_6ebdab39-eaab-4492-afcb-164e20c3b25e_2056_dldesign_0_cycle1_af2pred (protein) MKEELLKISEESHQAAAEAQFLAAKNPSVKPLAEEAKKHAKKSIEAAKEGDLEKAKEHYKKVLELKEKAKKE | not found
7 | design_606_b60ff77f-1541-4e5f-8260-46d5e5f6b85e_842_dldesign_0_cycle1_af2pred (protein) MEEAKKKITELAEAAAAADPETAKKLLAEASRYLIDYISKNKLDSETISELVSYLKEKGKEALAQAKAKEAAA | not found
8 | design_605_6ebdab39-eaab-4492-afcb-164e20c3b25e_1884_dldesign_0_cycle1_af2pred (protein) NKKKEEAAKLAKESLAKAKEIADYAVANKDTINKAEATALATEAASYAAEALGYAAFAGKEEYEKMKKEFKEIREKMKAVLDAI | not found
9 | design_606_b60ff77f-1541-4e5f-8260-46d5e5f6b85e_888_dldesign_0_cycle1_af2pred (protein) EVEKLIKEVKEAGEKAAKADPDIADYIKNAVKTAEELMTKNAADLEKVKEIAEKAINTFKRIIENAEKAKELEAK | not found
10 | design_606_b60ff77f-1541-4e5f-8260-46d5e5f6b85e_733_dldesign_0_cycle1_af2pred (protein) DAATQKKASEAAAEAHEAAAEFTNKLKDKELKDKIKEIVREAIEKGKAATPEEALKIFTEAKKKIEDAAKKYA | not found
11 | design_605_6ebdab39-eaab-4492-afcb-164e20c3b25e_2390_dldesign_0_cycle1_af2pred (protein) AAEKLKEKVEKIKKEAEEKAKKAKTKEEAAKIYREGAEKIRKLATEALKKDPSVEPAVKYGSKVAAELREKAAELDVLANRE | not found
12 | design_605_6ebdab39-eaab-4492-afcb-164e20c3b25e_2465_dldesign_0_cycle1_af2pred (protein) AKKLQEAADEANKAFALLAKAAKAHPEIKEEALAAKKAALTMLEGKNAKEAAKAAKEKLKAAAQKAPEVAAEMAAAMKAVDKMLEL | not found
13 | design_605_6ebdab39-eaab-4492-afcb-164e20c3b25e_1837_dldesign_0_cycle1_af2pred (protein) MDKEKIKKKLYKELSEAAKKGAMAVFDVVDKAYDEGTAELAKEAAEEVAKETTPEEAKAMRAGARYLEAATA | not found
14 | design_605_6ebdab39-eaab-4492-afcb-164e20c3b25e_2228_dldesign_0_cycle1_af2pred (protein) SALAERARALRAAARAEAAADPENAAAIARAGARELRALYRENRDRITPEERATISAAAADLYELAAEAEAE | not found
15 | design_606_b60ff77f-1541-4e5f-8260-46d5e5f6b85e_600_dldesign_0_cycle1_af2pred (protein) AAAAEAKGKKINELRIEANDYAYEHEINSSNPELSKAYKEEAEKKIKEAEKIDPEGGKRIKKSFESIEEHVKKNL | not found
16 | design_606_b60ff77f-1541-4e5f-8260-46d5e5f6b85e_724_dldesign_0_cycle1_af2pred (protein) AAAQKAAEAAATLYENSNEAIWLAKKEGAKGAVEGKKLLEKGVAAAEAAAKEASPEDAAKLKKLAESRKERTEKAIKKALA | not found
17 | design_605_6ebdab39-eaab-4492-afcb-164e20c3b25e_2187_dldesign_0_cycle1_af2pred (protein) SAAKEEAKKEAEKLKEKVKKLKKELEENKDNKEKAKKIAKEAREVIREARELGKKYASFKEVHKELSEAAAEAAEVRAEADLYAS | not found
18 | design_605_6ebdab39-eaab-4492-afcb-164e20c3b25e_1941_dldesign_0_cycle1_af2pred (protein) AAAEEKAAEEEMKKLGEKNVEKVKKAAKKGAEEAEKAVKEAFKDFEKAAKTPASINVGQKAREEMLGIAAEARIKE | not found
19 | design_606_b60ff77f-1541-4e5f-8260-46d5e5f6b85e_580_dldesign_0_cycle1_af2pred (protein) MTEEEKKEAEKKAEEIKKLGKELAKKVLNSKDAEKEVKKAKKELREKGKKLAEAGNPEAKKIISKAVSEAYQLLNEAEWKNLK | not found

Row | Binder | binding in a display sort
20 | design_606_b60ff77f-1541-4e5f-8260-46d5e5f6b85e_411_dldesign_0_cycle1_af2pred (protein) MEEELEKEKKEAEKFLEETKKIAEEAVKRAESGEDIAGAAHELYELKSEAEYLAKTSSPEAAKLYKEAAKIAKEALEEVRKRGKERKA | not found
21 | design_605_6ebdab39-eaab-4492-afcb-164e20c3b25e_1749_dldesign_0_cycle1_af2pred (protein) MTPEELRKAEVEALIKKASEAMGEARFYANYAKLTGDKEAAKKAAEAAKKAIEYLTAAAALSTDPAVKARAKAAAERAKKLAKEALE | not found
22 | design_605_6ebdab39-eaab-4492-afcb-164e20c3b25e_2016_dldesign_0_cycle1_af2pred (protein) KAEEEAKKAVEFLLALGKEHPAGAEYAEKAAKAIENGEDIGTAMAYAWAAGQAVGDAALADKAMDKVAEAHMARK | not found
23 | design_605_6ebdab39-eaab-4492-afcb-164e20c3b25e_2239_dldesign_0_cycle1_af2pred (protein) GEKEKYAEEIKKIAKELKALGTPEGEKGAKVAERLSKQAKKTKKAEHAKGYLDIAKDIEKQAKALIAAKQ | not found
24 | design_606_b60ff77f-1541-4e5f-8260-46d5e5f6b85e_148_dldesign_0_cycle1_af2pred (protein) NPKIEGEAALTRAEGAYESAKALPPEKAAEAYRKAAEIAKKQAEEAEKAGEEAKPYAEKIRKIAKEAEKKAKELEKA | not found
25 | design_605_6ebdab39-eaab-4492-afcb-164e20c3b25e_2478_dldesign_0_cycle1_af2pred (protein) SAAAEAARKAEAKKAADEYYAKGEEYYQKALDDPKNAKKYLQKAYSYYLLAAQAYEIAGDKEKAKEAEEKADKAAEA | not found
26 | design_605_6ebdab39-eaab-4492-afcb-164e20c3b25e_1926_dldesign_0_cycle1_af2pred (protein) SPAEERRAKATAYAARVAKEDPEFALELIREAAKADPETATEVVKAMTEAATKAAAEVDPEKAKELKEKGEAILKEVEKA | not found
27 | design_605_6ebdab39-eaab-4492-afcb-164e20c3b25e_2341_dldesign_0_cycle1_af2pred (protein) LTDEELKEIAKKVAEEAGEKALKLLREGKSIMEAADAADELVKTVEFLPQEYFLYAAKLAAEKVAEAGREVIEERKREEA | not found
28 | design_605_6ebdab39-eaab-4492-afcb-164e20c3b25e_2348_dldesign_0_cycle1_af2pred (protein) DPALEEAKKHAEELAAKLSPDLAKEFKEFADFVLANAEKVITANKDNPEKRKEAGEQAKKVISSAAEAAIKLDK | not found
29 | design_605_6ebdab39-eaab-4492-afcb-164e20c3b25e_2126_dldesign_0_cycle1_af2pred (protein) DELEKYKKEAKEAAKEAIKEAKELGKLIGDEKWAKANQEKIKKIEEKAQKSKDAEVAKKYAEELKKAKEKLKKIKKRAKEALE | not found
30 | design_605_6ebdab39-eaab-4492-afcb-164e20c3b25e_1965_dldesign_0_cycle1_af2pred (protein) VAKSYAEAAKDYTAATEAFTTAATLGADAGVATAKAKLDPGLASIVSTTIKANDAAARAAGAKRWAKRAEKYKAAAEKAAA | not found
31 | design_606_b60ff77f-1541-4e5f-8260-46d5e5f6b85e_118_dldesign_0_cycle1_af2pred (protein) MLEEVKEKAKELKAAKGTPEEKLKLAREARELFRRAREELSARGATPEEAEAMHELRQAAAELEAEAKRELKE | not found
32 | design_606_b60ff77f-1541-4e5f-8260-46d5e5f6b85e_490_dldesign_0_cycle1_af2pred (protein) MEAAKEAAKKVLELADLSAEASAEDFPEVEKKAEEALKFAEEVAKEDPEAGEKAKRTVKRILEDTRKAVEK | not found
33 | design_606_b60ff77f-1541-4e5f-8260-46d5e5f6b85e_370_dldesign_0_cycle1_af2pred (protein) DLVKEASKLSGQAYEYKAAADVGVLNKEELKAGAEIAKKAAELAKKIAKETTPEEAKKYLKQAETMKKIAEYLEKKAQEL | not found
34 | design_606_b60ff77f-1541-4e5f-8260-46d5e5f6b85e_898_dldesign_0_cycle1_af2pred (protein) MNITEKVAAAAQAALAALADPATAVAALSAARFTALDLVSEDIEAGEVAIEIFEKGDAGSRRVARIIRSHVEALKRN | not found
35 | design_606_b60ff77f-1541-4e5f-8260-46d5e5f6b85e_364_dldesign_0_cycle1_af2pred (protein) AEARDKAILEKAKKETEELAKKAEELAKKGAKKEEIEKVIKEIRKVGKEYAAKASPEVAPEILTIAGDAVAEAKGAYQEAKIK | not found
36 | design_606_b60ff77f-1541-4e5f-8260-46d5e5f6b85e_762_dldesign_0_cycle1_af2pred (protein) SEEEKKIKELAKEMEEVGKEAAEAGKKNPEEGKKLRDIMIKLANEAVALAEKLGLEEEAKKIKEKAAELSAKAYEAIAENLA | not found
37 | design_605_6ebdab39-eaab-4492-afcb-164e20c3b25e_2479_dldesign_0_cycle1_af2pred (protein) MKEASEAAAKAYEYMAEALYYGKKASEEAAKEAEKAAKEVKELLKKAREAAKEGKYEEAKKLAEEAYKLAKETYEKLKKELEKKKA | not found
38 | design_606_b60ff77f-1541-4e5f-8260-46d5e5f6b85e_637_dldesign_0_cycle1_af2pred (protein) MEEEEERRRVLEIAREDAEEALAKAKAAAEKGELDGVAIGLARGNASVLDEETGKKVREAADKVEAAAKAAQAAK | not found

Source: publication PMC13494018
